About 11,000 (3.1%) of roughly 360,000 compounds were called active. Entries that show only a call come without a potency. Not shown: some 4% with an inconclusive outcome. Calls follow the shape of the dose curve; as a rule, active = well fitted inhibition curve with a large enough effect; inconclusive = small, poorly fitted or top-dose-only effect; inactive = no such curve, though single readings can be large or run the other way. Many of the other results were omitted from the sample, so actives are more common in it than they were.
Each compound was assayed against Schistosoma mansoni thioredoxin glutathione reductase (TGR) (UniProt Q962Y6) (assay: qHTS Assay for the Inhibitors of Schistosoma Mansoni Peroxiredoxins). Details: purified TGR, DTNB reduction, TNB absorbance 405 nm; series mostly up to 114 µM.
How it was run: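 First, TGR (20 nM dispensed) and NADPH were mixed with compound. Second, a 15 min room-temperature incubation followed. Third, further NADPH and then DTNB were added to start the reaction. Finally, TNB absorbance was monitored kinetically.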
In the case of `CC(=O)c1ccc(NC(=O)CSc2c(C(C)C)cnc3c2c(=O)n(C)c(=O)n3C)cc1`, the Potency was “inactive”.
In the case of `O=C(CCCC(=O)N1CCN(c2cccc(Cl)c2)CC1)c1ccccc1`, the Potency was “inactive”.
In the case of `COc1ccc(-c2nc3sc(CCNS(=O)(=O)c4ccc(F)c(C)c4)c(C)n3n2)cc1`, the Potency was “inactive”.
For `COc1ccccc1-c1cc2nc(C)c(CCC(=O)O)c(C)n2n1`, the Potency was “inactive”.
For `Cc1ccc(SCC(=O)Nc2ccc3oc(-c4ccccc4F)nc3c2)cc1`, the Potency was “inactive”.
For `CCOc1ccc(CN2CCN(Cc3c[nH]c4ccccc34)CC2)cc1`, the Potency was “inactive”.
With `N=C1C(c2nc3ccccc3[nH]2)=C(O)CN1NC(=O)c1c[nH]c2ccccc12` the Potency was “inactive”.
`Cc1ccccc1CN1C(=O)c2ccccc2Sc2ccc(C(=O)NCCCN3CCOCC3)cc21` was tested, and the Potency was “inactive”.
For `Cc1ccc(CNC(=O)Cn2cnc(S(=O)(=O)N3CCCCC3)c2)o1`, the Potency was “inactive”.
For `CCOc1ccccc1-c1cc(C(=O)N2CCOCC2)c2ccccc2n1`, the Potency was “inactive”.
For `COc1ccc(C(=O)NCC(=O)N/N=C/c2ccc([N+](=O)[O-])o2)cc1OC`, the Potency was 17.8 µM (active).
With `COc1ccc(CNC(=O)CS(=O)Cc2nc(-c3cccc(C)c3)oc2C)cc1` (stereo unspecified) the Potency was “inactive”.
For `CC1(C)CC(=O)C/C(=N\NC(=O)c2cccs2)C1`, the Potency was “inactive”.
With `CCc1ccccc1NC(=O)CSc1nc(C)c(C(=O)Nc2ccccc2)c(-c2ccc(Cl)cc2)c1C#N` the Potency was “inactive”.
`CC(C)(C)Nc1c(-c2cccs2)nc2ccccn12` was tested, and the Potency was 50.1 µM (active).
With `COc1ccc(S(=O)(=O)Nc2cc3c(C(=O)OC(C)C)c(C)oc3c3ccccc23)cc1` the Potency was “inactive”.
For `C=CCn1c(=S)[nH]c2scc(-c3ccco3)c2c1=O`, the Potency was 8.91 µM (active).
For `O=C(Nc1nc2c(s1)CCCC2)c1ccccc1F`, the Potency was “inactive”.
For `COc1ccccc1OCC(=O)O/N=C(\N)c1ccccn1`, the Potency was “inactive”.
`CCN1C(=O)[C@@H]2[C@@H](c3ccc(-c4cccc(Cl)c4)cc3)N3CCC[C@@]3(C(=O)OC)[C@@H]2C1=O` was tested, and the Potency was 22.4 µM (active).
With `COc1cc(C2C3C(=O)N(c4ccccc4)C(=O)C3ON2c2ccccc2)ccc1O` (stereo unspecified) the Potency was “inactive”.
In the case of `Cc1cc(=O)[nH]c(N/N=C/c2ccc3c(c2)OCCO3)n1`, the Potency was 39.8 µM (active).
For `COc1ccc(OC)c(NC(=O)Cc2cccs2)c1`, the Potency was “inactive”.
In the case of `CN(Cc1ccccc1)c1ncnc2onc(-c3ccc(F)cc3)c12`, the Potency was “inactive”.
For `CCN1C(=O)[C@@H]2[C@@H](c3ccc(-c4ccccc4)cc3)N3CCCC[C@@]3(C(=O)OC)[C@@H]2C1=O`, the Potency was 35.5 µM (active).
In the case of `Cc1ccc(S(=O)(=O)c2nc(-c3ccco3)oc2SCC(=O)Nc2ccc(F)cc2)cc1`, the Potency was “inactive”.
In the case of `COc1ccc(OC)c(-c2csc(-c3c(N)c(C(=O)c4ccccc4)n4ccccc34)n2)c1`, the Potency was “inactive”.
For `C=C(C)C(=O)O[C@H]1C/C(C)=C\C(=O)/C=C(\C)[C@H](O)[C@@H]2OC(=O)C(=C)[C@@H]21`, the Potency was 3.55 µM (active).
For `O=C(NNC(=S)Nc1ccc(Br)cc1Cl)c1ccco1`, the Potency was “inactive”.
`CCCCC12CN3CC(C)(CN(C1)C3c1ccc(O)c(OC)c1)C2=O` (stereo unspecified) was tested, and the Potency was “inactive”.
With `Cc1ccc2nc3c(cc(C(=O)NC4CCCCC4)c(=N)n3C(C)C)c(=O)n2c1` the Potency was “inactive”.
For `Cc1ccc(SC(CC(=O)c2ccc(C(C)(C)C)cc2)C(=O)O)cc1` (stereo unspecified), the Potency was 2 µM (active).
In the case of `COC(=O)c1ccccc1NC(=O)c1ccc(COc2ccccc2Cl)o1`, the Potency was “inactive”.
`COc1ccc(S(=O)(=O)NCc2cccn2Cc2cccc(C)c2)cc1Cl` was tested, and the Potency was “inactive”.
For `CC(=O)CCS(=O)(=O)c1ccc(C)c(C)c1`, the Potency was 50.1 µM (active).
`COc1ccc(S(=O)(=O)NCCSc2nnnn2-c2ccccc2)cc1` was tested, and the Potency was “inactive”.
In the case of `COC(=O)c1ccccc1SC1CC(=O)N(c2cccc(C)c2)C1=O` (stereo unspecified), the Potency was 50.1 µM (active).
In the case of `COc1ccc(NC(=O)c2sc3nc[nH]c(=O)c3c2C)cc1`, the Potency was “inactive”.
With `COc1ccc(C2NC(=O)c3ccccc3N2)cc1` (stereo unspecified) the Potency was “inactive”.
`CC(C)OC(=O)CN1CCN(c2ccc(Cl)cc2)CC1` was tested, and the Potency was “inactive”.
In the case of `Cc1cccc(NC(=O)CSc2nnc(CNC(=O)c3cccc(C)c3)n2-c2ccccc2)c1`, the Potency was “inactive”.
`COc1ccccc1N1CCN(c2ccc(=O)n(CC(=O)NCc3ccc(OC(C)C)cc3)n2)CC1` was tested, and the Potency was “inactive”.
With `Cc1ccc(C2CCN(C(=O)c3cnn(-c4ccccc4Cl)c3C3CCN(C(=O)OC(C)(C)C)CC3)C2)cc1` (stereo unspecified) the Potency was “inactive”.
In the case of `CCc1ccc(Nc2nn3c(=O)c4cc5c(cc4nc3s2)OCO5)cc1`, the Potency was “inactive”.
With `CCC1(C)Cc2c(sc3[nH]c(=S)n(Cc4ccccc4)c(=O)c23)CO1` (stereo unspecified) the Potency was “inactive”.
With `CCC(=O)N1CCc2cc(Br)cc(S(=O)(=O)CCC(=O)N3CCN(c4ccc(F)cc4)CC3)c21` the Potency was “inactive”.
`CN(C)C(CNC(=O)c1cccc(S(=O)(=O)Nc2ccc(Br)cc2)c1)c1ccco1` (stereo unspecified) was tested, and the Potency was 35.5 µM (active).
`COc1ccc(C)cc1N(C)C(=O)c1c(C)oc2ncnc(N3CCOCC3)c12` was tested, and the Potency was “inactive”.
`CCS(=O)(=O)Nc1ccc(C2=NN(C(C)=O)C(c3cccs3)C2)cc1` (stereo unspecified) was tested, and the Potency was “inactive”.
For `CCNC(=S)N1CCN(CCN=CC2=C(O)CC(C)(C)CC2=O)CC1`, the Potency was “inactive”.
With `CSc1ccccc1NC(=O)COC(=O)CCCOc1ccc(C)cc1` the Potency was “inactive”.
`Cc1ccc(N=C2NC(=O)/C(=C/C=C/c3ccco3)S2)cc1C` was tested, and the Potency was 44.7 µM (active).
With `COc1ccc(CC(=O)NCCc2sc3nc(-c4ccc(OC)cc4)nn3c2C)cc1` the Potency was “inactive”.
`Cc1ccc(NC(=O)c2nc(S(=O)(=O)Cc3cccc(C)c3)ncc2Cl)cc1` was tested, and the Potency was 12.6 µM (active).
`CCc1ccc(S(=O)(=O)n2ccnc2)cc1` was tested, and the Potency was “inactive”.
In the case of `COc1ccc(C2(Nc3cccc(F)c3)C(=O)c3ccccc3C2=O)cc1`, the Potency was “inactive”.
`CC(C)C(=O)NC(=S)Nc1ccccc1F` was tested, and the Potency was “inactive”.
With `CCOC(=O)c1c(NC(=O)c2ccc(S(=O)(=O)N3CCCC(C)C3)cc2)sc2c1CCN(C(C)C)C2` (stereo unspecified) the Potency was “inactive”.
In the case of `Cc1cccc(N2CCN(C(=O)c3cc4c(=O)oc5ccccc5c4s3)CC2C)c1` (stereo unspecified), the Potency was “inactive”.
With `Cc1ccc(-n2ncc(C(=O)N(C)Cc3ccccc3)c2-n2cccc2)cc1` the Potency was “inactive”.
For `CCCOC(=O)CC1C(=O)NCCN1Cc1ccc(F)cc1` (stereo unspecified), the Potency was “inactive”.
For `O=c1cc(-c2ccccc2)nc(N2CCCCC2)[nH]1`, the Potency was “inactive”.
`Cc1cc(NC(=O)c2cccc(Cl)c2)ccc1-c1cc2ccccc2oc1=O` was tested, and the Potency was “inactive”.
With `COc1cccc(-n2ccn(CC(=O)NCc3ccc(C)cc3)c(=O)c2=O)c1` the Potency was “inactive”.
For `Cc1cccc(NC(=O)c2ccc([N+](=O)[O-])o2)c1`, the Potency was 31.6 µM (active).
`CC(CCc1ccccc1)NC(=O)c1cnc(Cl)c(Cl)c1` (stereo unspecified) was tested, and the Potency was “inactive”.
`CSc1ccc(C2c3c(oc4ccccc4c3=O)C(=O)N2CCCN2CCOCC2)cc1` (stereo unspecified) was tested, and the Potency was “inactive”.
`COc1ccc(NC(=O)COCc2cc(-c3ccco3)on2)cc1` was tested, and the Potency was “inactive”.
In the case of `C=CCn1c(SCC(=O)NC(=O)Cc2ccccc2)nc2ccccc2c1=O`, the Potency was 89.1 µM (active).
For `CCOc1ccc(NC(=O)c2c(NC(=O)Cc3ccccc3)sc3c2CCC(C)C3)cc1` (stereo unspecified), the Potency was “inactive”.
With `O=C(NCCCN1CCOCC1)c1ccc2c(c1)N(Cc1cccc(F)c1)C(=O)c1ccccc1S2` the Potency was 22.4 µM (active).
With `CCOC(=O)c1c(C)oc2nc(C)nc(N(CC(C)C)CC(C)C)c12` the Potency was “inactive”.
`N#CCCN1CCN(S(=O)(=O)c2ccc(S(=O)(=O)N3CCCC3)cc2)CC1` was tested, and the Potency was “inactive”.
For `Cc1cc(NC(=O)Nc2ccccc2[N+](=O)[O-])no1`, the Potency was “inactive”.
`COc1ccccc1-c1cc2nc(C)c(CCC(=O)NC3CCCCC3)c(C)n2n1` was tested, and the Potency was “inactive”.
With `COc1cccc(CNC(=O)Cn2ncn3c(cc4ccccc43)c2=O)c1` the Potency was “inactive”.
In the case of `Cc1ccc(-c2cc(C(=O)N/N=C/C=C/c3ccco3)c3ccccc3n2)cc1C`, the Potency was 39.8 µM (active).
With `O=C(O)CN(Cc1ccco1)S(=O)(=O)c1ccccc1` the activity change, negative = inhibition was -3.68% [at 11.4 µM] (inactive).
For `CCCC(NC(=O)c1ccco1)c1nc2ccccc2[nH]1` (stereo unspecified), the Potency was “inactive”.
In the case of `Cc1c2cnn(CC(=O)NCCCN3CC(C)CC(C)C3)c(=O)c2c(C)n1Cc1ccc(Cl)cc1` (stereo unspecified), the Potency was “inactive”.
With `CCc1nn(CC(=O)N2CCN(c3cccc(C(F)(F)F)c3)CC2)c(=O)c2cc3occc3n12` the Potency was “inactive”.
For `Oc1ccccc1-c1nc(/C=C/c2ccc(F)cc2)no1`, the Potency was “inactive”.
In the case of `O=C(N/N=C/C=C/c1ccco1)c1cccs1`, the Potency was 3.55 µM (active).
For `COc1ccc(CNC(=O)c2ccc(NC(=O)N3CC4CCCN4c4ccccc43)cc2)cc1` (stereo unspecified), the Potency was “inactive”.
With `Cn1c(=O)c(=O)n(C)c2cc(NC(=O)c3ccccc3Br)ccc21` the Potency was “inactive”.
`CCc1cc(CNC(=O)CC2C(=O)NCCN2CC2CCCCC2)on1` (stereo unspecified) was tested, and the Potency was “inactive”.
In the case of `O=[N+]([O-])c1cc(-c2nc(-c3ccccc3)no2)ccc1NCc1ccco1`, the Potency was “inactive”.
In the case of `O=c1/c(=C/c2ccc(CNS(=O)(=O)c3ccccc3)o2)sc2n1CCN=2`, the Potency was 25.1 µM (active).
With `O=C(O)c1ccccc1NC(=O)c1ccccc1-c1ccccc1C(=O)O` the Potency was “inactive”.
`COc1ccc(-c2cc(C(F)(F)F)nc(S(C)(=O)=O)n2)cc1OC` was tested, and the Potency was 31.6 µM (active).
With `COc1ccccc1CNS(=O)(=O)c1ccc(C)cc1` the Potency was “inactive”.
For `COc1cc(CN(CC2CCCO2)C(=O)c2ccccc2F)cc(OC)c1OC` (stereo unspecified), the Potency was “inactive”.
With `Cc1cc(C)c(NC(=O)Cn2c(SCC(=O)NCc3ccccc3)nc3ccccc32)c(C)c1` the Potency was “inactive”.
For `CCC(=O)N1CCc2cc(Br)cc(S(=O)(=O)NCc3ccc(Cl)cc3)c21`, the Potency was “inactive”.
`CCN1C(=O)[C@H]2[C@@H](c3ccc(SC4CCCCC4)c(OC)c3)N[C@@](Cc3ccccc3)(C(=O)OC)[C@H]2C1=O` was tested, and the Potency was “inactive”.
For `Cc1ccc(Nc2c(-c3ccc(C)s3)nc3ccccn23)cc1`, the Potency was “inactive”.
Also: nearly all actives have a fitted effect of over 60% in size.
Potency is read from the fitted curve at half-maximal effect.
